Screens: PubChem, National Center for Advancing Translational Sciences (NCATS)
VACV Venus inh: vaccinia inhibition (Venus reporter); hit rate 0.46% among 330,000; Vaccinia virus Venus reporter expression, fluorescence; Potency, µM (highest dose often 36.5 µM), for inactives: top-dose activity change, negative = inhibition, hits mostly inhibitors; calls by dose curve; tested in A549 cells; further: potency means the concentration at half of the fitted maximal effect; nearly all actives have a fitted effect of over 30% in size
FMDV antiviral: blocks foot and mouth disease virus | Potency, µM (highest dose often 57.9 µM), for inactives: top-dose activity change, negative = inhibition, actives largely listed as inhibitors | FMDV antiviral cell-based qHTS | hit rate 1.2% among 410,000 | AID 1159524; calls by dose curve; tested in HEK293T cells; further: read-out not given here; potency means the concentration at half of the fitted maximal effect; nearly all actives have a fitted effect of over 45% in size
HCMV inh: blocks human cytomegalovirus replication | HFF cells, HCMV-luciferase reporter, 72 h; hits give low values | activity change, negative = inhibition, % at 57.5 µM | hit rate 4.5% among 410,000; in the data active means activity change below about -60%; inconclusive means no clear call, values can overlap the other calls; inactive means above about -39%
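Inhibition of viral replication was scored as loss of reporter luminescence in HFFs infected with HCMV-luciferase (MOI 1 PFU/cell) for 72 h; compounds tested at 2 doses, normalized to buffer and Salinomycin controls.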
Sm TGR block: S. mansoni TGR enzyme inhibition. AID 485364. hit rate 3% among 360,000. Potency, µM (highest dose often 114 µM), without a hit: at the highest dose activity change, negative = inhibition, actives largely listed as inhibitors. Q962Y6. purified TGR, DTNB reduction, TNB absorbance 405 nm; further: potency means the concentration at half of the fitted maximal effect; nearly all actives have a fitted effect of over 60% in size
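Kinetic colorimetric format: TGR-catalysed, NADPH-driven DTNB reduction monitored via TNB absorbance. Enzyme dispensed at 20 nM; compound exposure 15 min at room temperature before reaction start.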
Vaccinia mCherry: vaccinia inhibition (mCherry reporter) | Vaccinia virus mCherry reporter infection, fluorescence | Potency, µM (highest dose often 36.5 µM), without a hit: top-dose activity change, negative = inhibition, usual class: inhibitors | hit rate 0.63% among 310,000; calls by dose curve; tested in A549 cells; further: potency means the concentration at half of the fitted maximal effect; nearly all actives have a fitted effect of over 35% in size
HCV inhibitor: HCV inhibition. Huh7.5.1 HCVcc-Cre infection, luciferase reporter, 44 h. Potency, µM (top dose mostly 41.8 µM), without a hit: top-dose activity change, negative = inhibition, usual class: inhibitors. hit rate 3.4% among 340,000. AID 651820; further: potency means the concentration at half of the fitted maximal effect
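Antiviral activity was scored by luciferase reporter output from cells infected with HCVcc-Cre (~0.5 moi) in presence of compound, 44 h infection period, cells seeded 1,000/well 4 h prior.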
Active calls of the source: *; i = inactive; ? = inconclusive; . = no result given; ! = not active in a repeat; [ ] = remark or other dose. Hits are enriched below; roughly 9.3% of the tested compounds scored in any of these assays. Unless noted, the call rests on the fitted dose curve; in most records, active means well fitted curve in the direction sought with a large enough effect; inconclusive means small, poorly fitted or top-dose-only effect, or another doubt; inactive means no such curve, though single readings can be large; an effect the other way counts as inactive or inconclusive. On the % scale 0 is the no-effect control and ±100 the full control effect.

SMILES	VACV Venus inh	FMDV antiviral	HCMV inh	Sm TGR block	Vaccinia mCherry	HCV inhibitor
O=C(CC1CCCC1)N1CCCC(Nc2ccc(F)cc2)C1 (configuration not stated)	-17%	-19%	1	-13%	-12%	13%
CCc1c(C)c(C#N)c2[nH]c3ccccc3n2c1=S	6%	?	-102*	0.56µM*	-8%	?
CCc1ccc(-c2nc(CS(=O)CC(=O)NCCc3ccc(C)cc3)c(C)o2)cc1 (configuration not stated)	3%	2%	-16	22µM*	-7%	.
C#CCOCCOCCOCCNc1nc(N2CCN(C(=O)CCCCCCCCCCNC(=O)[C@H]([C@@H](C)CC)n3cc(CCCCCN)nn3)CC2)nc(N2CCN(C(=O)CCCCCCCCCCNC(=O)[C@@H]([C@H](C)O)n3cc(C)nn3)CC2)n1	11µM*	?	.	-29%	?	16%
O=C(CSc1ccccn1)Nc1nonc1[N+](=O)[O-]	.	32µM*	54	7.1µM*	.	7%
CCCN(CCC)S(=O)(=O)c1ccc2c(c1)N(CC(=O)NC(C)c1ccccc1)C(=O)CS2 (configuration not stated)	-19%	-8%	0	-2%	-22%	.
CC1=NNC(=O)C1C(c1ccc(Cl)cc1)C(C#N)C#N (configuration not stated)	-1%	-24%	-15	11µM*	-4%	-15%
O=C(c1ccc2c(c1)OCCO2)N(Cc1cccnc1)c1nc2c(F)cc(F)cc2s1	-9%[7.34 µM]	0%	-29	8%	-11%[7.34 µM]	.
Cc1cc(C)cc(NC(=O)[C@H](Cc2c[nH]c3ccccc23)NC(=O)[C@@H]2Cc3ccccc3CN2)c1	-20%	-29%	.	-16%	-26%	?
COc1ccc(C(=O)CCc2ccc(OC)c(OC)c2)cc1	6%	-13%	-80*	.	i	?
COc1cc(C(=O)NC(=S)Nc2ccc3[nH]c(=O)[nH]c3c2)cc(OC)c1OC	-4%	-10%	0	1%	i	23%
Cc1ccccc1OCC(=O)Nc1ccc(C(=O)OCc2cc(=O)n3c(C)csc3n2)cc1	0%	4%	-87*	5%	i	.
COc1ccc(S(=O)(=O)N2CCC3(CC2)OCCN3S(=O)(=O)c2c(C)cc(C)cc2C)cc1	-14%	9%	?	6%	-3%	?
Nc1ccc(C(=O)C(=O)c2ccccc2)cc1	-18%	12%	11	.	i	-4%
CC1(C)Cc2c(c(-c3ccco3)[nH]c(=O)c2C#N)CS1	14%	-8%	6	32µM*	-9%	6%
CC(C)(C)c1ccc(-n2ncc3c2CCCC3NC(=O)CCC2=NNC(=O)CC2)cc1 (configuration not stated)	-28%	?	-76*	.	i	.
CC1(C)CC(=O)C(C=NCCO)=C(O)C1	5%	0%	31	-21%	-5%	13%
O=C(N/N=C/c1ccc[nH]1)c1ccccc1OCc1ccc(F)cc1	10%	-22%	?	5%	-17%	-22%
O=C1NC[C@H](Cc2ccccc2)N(C[C@H]2CCCN2C[C@H](Cc2ccccc2)N2C[C@H](Cc3ccccc3)N(CC3CCCCC3)C(=O)C2=O)C1=O	?	?	-8	.	?	8.9µM*
Cc1ccc(C2NC(=O)c3c(sc(C)c3C)N2)c(O)c1 (configuration not stated)	-5%	.	40	25µM*	2%	-6%
Cc1ccc(-n2c(=S)[nH]c3ccccc3c2=O)cc1F	-24%	128%	-39	.	i	.
CCOC(=O)CNC(=O)CSc1nnc(-c2ccco2)n1Cc1ccco1	.	11%	3	25µM*	.	-1%
CCc1nnc(NS(=O)(=O)c2ccc(NC(=O)/C=C/c3ccccc3Cl)cc2)s1	-1%	7%	-16	.	-1%	-4%
O=C(CCCl)Nc1cc(SCCO)cc([N+](=O)[O-])c1	-9%	-7%	-3	5%	-19%	.
C=C1CCC[C@]2(C)C[C@H]3OC(=O)C(CNCCN(CC)CC)[C@H]3CC12 (some centres not stated)	3.2µM*	-14%	-21	0%	4µM*	?
SMILES	VACV Venus inh	FMDV antiviral	HCMV inh	Sm TGR block	Vaccinia mCherry	HCV inhibitor
O=c1oc2cc(Oc3c([N+](=O)[O-])cc(C(F)(F)F)cc3[N+](=O)[O-])ccc2c2c1CCCC2	.	?	15	-33%	.	3.2µM*
O=C(CCNC(=O)c1ccc(Cl)cc1)NCc1ccco1	-12%	-8%	-20	.	-18%	6%
O=C(Cn1cnc2ccccc21)N/N=C/C(Br)=C/c1ccccc1	?	?	-66*	-8%	?	-25%
c1ccc(Cn2ncc3c(N4CCCCC4)ncnc32)cc1	-21%	-29%	6	1%	.	?
CCCc1cc(=O)[nH]c(SCC(=O)c2[nH]c(C)c(C(=O)OCC)c2C)n1	4%	-18%	45	-24%	-9%	11µM*
Cc1ccc(C)c(NC(=O)Cn2nc(C(F)(F)F)cc2C2CC2)c1	.	-1%	13	2%	.	-9%
CCCn1c(SCC(=O)N(C)CC(=O)Nc2ccc(Cl)cc2)n[nH]c1=O	.	-10%	-19	0%	.	-11%
CN(C)CCCN(C(=O)CCSc1ccccc1)c1nc2cc3c(cc2s1)OCO3	?	-19%	-25	?	?	?
COc1ccc(C(=O)N2CCCN(C)CC2)cc1S(=O)(=O)N(C)Cc1ccccc1	.	-7%	-9	35µM*	.	1%
COC(=O)c1c(NC(=O)/C(C#N)=C/c2ccccc2)sc2c1CCC2	-5%	-11%	-9	0%	-5%	.
COc1ccc(CC(=O)Nc2ccc(N3CCCC3)c(C)c2)cc1	-3%	11%	-22	50µM*	?	-24%
CCCCCc1cc(=O)oc2c(C(CCN3CCCC(C)C3)c3ccc(N(C)C)cc3)c(OC)cc(OC)c12 (configuration not stated)	?	-12%	.	-33%	11µM*	-15%
CC(=O)c1ccc(Sc2ccccn2)c([N+](=O)[O-])c1	-10%	-12%	-8	8%	i	14%
Cc1cc(C(=O)Nc2nc3c(s2)CCCC3)cs1	.	-24%	86	-5%	.	13µM*
O=C(N/N=C/c1ccccc1F)c1cccc(NC(=O)c2ccccc2Cl)c1	-5%	15%	19	-4%	-1%	-5%
COc1ccccc1CNC(=O)COC(=O)Cc1cccs1	-9%	-15%	23	0%	-1%	21%
CN(C)/C(CN1CCN(C=O)CC1)=C1\N=C(c2ccccc2)OC1=O	-16%	-6%	-61*	9%	-10%	?
CCOC(=O)Cc1csc(NC(=O)CSc2nnnn2-c2ccc(C)c(C)c2)n1	-4%	-24%	21	1%	i	13%
CN1CCN(S(=O)(=O)c2ccc(NC(=O)Nc3cccc(Cl)c3)cc2)CC1	?	13%	-9	5%	.	7.9µM*!
CCOC(=O)C1=C(C)NC(C)=C(C(=O)OCC)C1c1ccc(Br)o1	-19%	-30%	-79*	-12%	-13%	?
